An excerpt weighted towards active compounds, which were near 19% of everything screened.
HT1080 IDH1KD tx: qHTS for induction of synthetic lethality in tumor cells producing 2HG: qHTS for the HT-1080-IDH1KD cell line; Potency, µM (doses to about 46.1 µM), for the others: at the highest dose activity, negative = toxicity, usual class: cytotoxic; HT-1080 IDH1 knockdown viability, ATP luminescence, 48 h; 360,000 compounds, 2% hits;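 further: potency means the concentration at half of the fitted maximal effect; 0% = DMSO wells and -100% = cell-free medium wells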
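Luminescent ATP read-out (CellTiter-Glo, 10 min at room temperature) after 48 h compound exposure at 37 °C gave viability of IDH1-knockdown HT-1080 cells. Activity was normalised to DMSO and cell-free wells, then fitted as concentration-response curves.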
TDP1 cell CPT: qHTS for Inhibitors of human tyrosyl-DNA phosphodiesterase 1 (TDP1): qHTS in cells in presence of CPT. chicken DT40 Tdp1-/-;hTDP1 cells + 20 nM CPT, ATP luminescence, 48 h. 420,000 compounds, 12% hits. AID 686979, 2013. Potency, µM (titrated, usually from 46.2 µM), for the others: at the top dose activity change, negative = growth inhibition, hits mostly inhibitors; further: potency means the concentration at half of the fitted maximal effect; nearly all actives have a fitted effect of over 55% in size
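Chicken DT40 Tdp1-/- cells complemented with human TDP1, 400 cells/well, exposed to compounds plus 20 nM camptothecin for at least 48 h at 37 C; viability read as ATP content by CellTiter-Glo luminescence.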
DT40 TDP1 no CPT: qHTS for Inhibitors of human tyrosyl-DNA phosphodiesterase 1 (TDP1): qHTS in cells in absence of CPT; 420,000 compounds, 15% hits; DT40 Tdp1-/- hTDP1 cells, no CPT, ATP luminescence, 48 h; Potency, µM (highest dose often 46.2 µM), inactives show top-dose activity change, negative = growth inhibition, actives largely listed as inhibitors; further: potency means the concentration at half of the fitted maximal effect; nearly all actives have a fitted effect of over 55% in size
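Chicken DT40 Tdp1-/- cells stably complemented with human TDP1 were seeded at 400 cells/well with DMSO in place of 20 nM camptothecin. After compound pinning, cells grew at least 48 hr at 37 °C; viability read by CellTiter-Glo luminescence.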
HT1080-NT tox: qHTS for induction of synthetic lethality in tumor cells producing 2HG: qHTS for the HT-1080-NT fibrosarcoma cell line | HT-1080-NT fibrosarcoma viability, CellTiter-Glo ATP luminescence, 48 h | Potency, µM (highest dose often 46.1 µM), without a hit: top-dose activity, negative = less viability, most hits filed as cytotoxic | 360,000 compounds, 1.6% hits | AID 686970, 2013;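 further: NT is the 2HG producing partner of a matched IDH1 knockdown line; potency means the concentration at half of the fitted maximal effect; 0% = DMSO-treated cells and -100% = media-only wells without cells; nearly all actives have a fitted effect of over 55% in size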
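Read-out is CellTiter-Glo luminescence after 10 minutes at room temperature, following 48 hours' compound treatment of HT-1080-NT cells (750 cells/well, RPMI, 5% FBS, 37 degrees C).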
IL-1B inflam inh: qHTS for Inhibitors of Inflammasome Signaling: IL-1-beta AlphaLISA Primary Screen; THP-1 LPS/ATP IL-1B secretion, AlphaLISA, 16 h; stronger effect = lower value; activity change, % at 57.5 µM; 360,000 compounds, 4.7% hits; AID 743279, 2014; in the data active means activity change below about -50%; inconclusive means mostly about -30% to -49%
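Secreted IL-1B measured by AlphaLISA bead assay after 16 h compound exposure of THP-1 cells; compounds (final up to 57.5 uM) added 1 h before LPS (250 ng/mL) and ATP (1.25 mM) stimulation; lower signal means less secretion.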
* hit, by the source's call; i = inactive; ? = inconclusive; · = no result given; [ ] = remark or other dose. Unless noted, the call rests on the fitted dose curve; in most records, active means well fitted curve in the direction sought with a large enough effect; inconclusive means small, poorly fitted or top-dose-only effect, or another doubt; inactive means no such curve, though single readings can be large; an effect the other way counts as inactive or inconclusive. Unless noted, on the % scale 0 is the no-effect control and ±100 the full control effect.

SMILES	HT1080 IDH1KD tx	TDP1 cell CPT	DT40 TDP1 no CPT	HT1080-NT tox	IL-1B inflam inh
CCOc1ccc(-n2c(=O)c3c(C)c(C)sc3n(CC(=O)N3CCC(C)CC3)c2=O)cc1	·	?	21µM*	·	·
CCC(COC)NC(=O)CCc1nnc(Cc2cccc(C(F)(F)F)c2)o1 (centres undefined)	15%	-7%	-4%	10%	-1
CC(=O)NC(c1ccccc1)c1nc(-c2csc3ccccc23)cs1 (centres undefined)	-30%	?	?	-6%	5
CC(=O)c1cccc(NS(C)(=O)=O)c1	6%	-20%	1%	5%	16
S=C(NCCCc1cnc[nH]1)NCCCN(Cc1ccc(Cl)cc1)c1ccc(-c2ccccc2)cn1	·	?	-19%	·	·
O=C(CSc1ncn[nH]1)N1N=C2/C(=C/c3ccco3)CCCC2C1c1ccco1 (centres undefined)	?	?	?	?	-60*
COC(=O)Cn1c(=O)c2c(nc3n2CCCN3CCc2ccc(OC)c(OC)c2)n(C)c1=O	-10%	-8%	-8%	-5%	-15
COc1cc(CNCCc2c[nH]c3ccccc23)ccc1OCc1ccccc1F	?	18µM*	?	?	-57*
COc1ccc(-c2noc(-c3ccccc3Cl)n2)cc1OC	6%	-10%	-18%	2%	-3
Cc1ccc(OCCN2CCC2(C)C(=O)NCc2ccc(C(F)(F)F)cc2)cc1 (centres undefined)	?	?	21µM*	?	-19
CCc1nnc(NC(=O)CSc2nc3cccnc3n2Cc2ccccc2)s1	6%	-19%	-8%	6%	15
CCC(C)c1ccccc1N1CC(C(=O)Nc2ccc(N3CCOCC3)cc2)CC1=O (centres undefined)	16%	-13%	-7%	-2%	-9
Cn1c(=O)c2c(nc(CN3CCN(C(c4ccccc4)c4ccccc4)CC3)n2CCCO)n(C)c1=O	-22%	?	21µM*	-4%	-5
CC1Cc2cc(S(=O)(=O)NCCc3ccc(Cl)cc3)ccc2N1C(=O)C1CCC1 (centres undefined)	·	?	18µM*	·	·
O=C(NCc1ccccc1Cl)c1ccc2c(c1)N(Cc1ccccc1)CCS2	·	13µM*	18µM*	·	·
COc1ccccc1N1CCN(C(c2ccccc2)c2nnc(-c3ccccc3Cl)o2)CC1 (centres undefined)	·	29µM*	?	·	·
c1ccc(-c2nc(C3CCCCC3)c3ccccc3n2)cc1	1%	-3%	-16%	4%	23
CCCCN(C)c1nc(-c2ccco2)c2c(c1C#N)CC(C)(C)OC2	-22%	?	?	?	-67*
COc1ccc(/C=C/C(=O)OCC(=O)NC2CCCC2)cc1	0%	?	-24%	5%[9.24 µM]	-10
CCN1CCN(c2nc3c(C)cccn3c(=O)c2/C=C(\C#N)S(=O)(=O)c2ccc(Cl)cc2)CC1	-5%	-11%	-7%	2%	-21
COc1ccc(-c2noc(CSc3nnc(-c4ccncc4)n3-c3ccc(OC)cc3)n2)cc1	·	23µM*	?	·	·
O=C1CCC[C@@H]2CC(Nc3ccccc3)C[C@@H]3CCN1[C@H]23 (some centres undefined)	·	?	-19%	·	·
COCCn1c(CN2CCN(C(c3ccccc3)c3ccccc3)CC2)nc2c1c(=O)n(C)c(=O)n2C	10%	?	16µM*	14%	22
Cc1ccc(C)c(Cn2c(=O)n(-c3ccc(Cl)cc3)c(=O)c3c(C)c(C)sc32)c1	·	-10%	-10%	·	·
C[C@H](O)[C@@H]1CN2CCc3c([nH]c4ccc(-c5ccc6c(c5)OCO6)cc34)[C@@H]2C[C@@H]1N(C)C(=O)NC1CCCCC1	1%	-5%	?	0%	8
SMILES	HT1080 IDH1KD tx	TDP1 cell CPT	DT40 TDP1 no CPT	HT1080-NT tox	IL-1B inflam inh
Cc1cccc(Oc2nc3ccccn3c(=O)c2/C=C(\C#N)C(=O)NC2CCS(=O)(=O)C2)c1C (centres undefined)	-17%	?	?	-10%	-99*
COc1cc(/C=N/NC(=O)c2ccccn2)ccc1OC(=O)c1ccccc1Br	?	?	?	-10%	i
CCOc1ccc(-c2c(=O)n(OCC)c3ccccc3[n+]2[O-])cc1	6%	-6%	1%	4%	15
COc1cc(=O)n2c(c1C(=O)N(C)Cc1nonc1C)CCN(Cc1c(F)cccc1F)CC2	·	1%	-13%	·	·
CCOc1ccc(S(=O)(=O)N2CCC(C(=O)NCCc3ccc(OC)c(OC)c3)CC2)cc1	4%	-24%	-11%	3%	-18
COc1ccc(-c2noc(CCC(=O)NCCN3CCN(c4ccccc4F)CC3)n2)cc1	-2%	16µM*	15µM*	-5%	-10
COCCNC(=O)C1(C)CCCN(C(=O)c2cccc(C(F)(F)F)c2)C1 (centres undefined)	1%	-18%	-17%	12%	21
COc1ccc(-c2nc(S(=O)(=O)c3ccc(C)cc3)c(NCc3ccccc3)o2)cc1	·	?	16µM*	·	·
COC(=O)C1CCN(C(=O)Cc2c(OC)ccc3cc(Br)ccc23)CC1	3%	18µM*	?	0%	33
CCOC(=O)C#CC(CCc1ccccc1)OS(N)(=O)=O (centres undefined)	-3%	?	?	-1%	-70*
COc1cc(CNCCO)ccc1OCCc1ccccc1	-23%	?	26µM*	-19%	-18
CCOc1ccc(C(C(=O)NC2CCCC2)N(C(=O)c2snc(C(N)=O)c2N)c2cccc(O)c2)cc1 (centres undefined)	-8%	?	16µM*	-12%	-6
O=c1[nH]c(/C=C/c2ccccc2Cl)nc2ccccc12	-1%	16µM*	?	-3%	-3
CCOC(=O)c1cnc(-n2nc(C)cc2C)nc1Oc1ccc(C#N)cc1	5%	-11%	-27%	13%	15
CC(=O)N1CC(=O)N=C1SCC(=O)Nc1nc(C)c(-c2ccccc2)s1	?	2.9µM*	3.3µM*	?	-77*
NCCCCCCNS(=O)(=O)c1cccc2ccccc12	·	16µM*	14µM*	·	·

Compound activity (PubChem BioAssay)
